Experimental data: PubChem BioAssay (Tox21)
Values joined by “and” are separate entries in the source; they are usually repeats but may differ in a detail not shown here. Equal entries are not always repeated. Results filed as inconclusive are left out. Where a call stands in place of a potency, no number is given. The source holds several records for some structures; these can differ, active in one and inactive in another. Active and inactive are the calls of the source. Calls follow the shape of the dose curve; as a rule, active = well fitted curve in the direction sought with a large enough effect in the repeat runs; inconclusive = weak or mixed curves; inactive = no such curve, though single readings can be large; an effect the other way counts as inactive or inconclusive.

How the values were obtained:
[1] = A CellTox Green Cytotoxicity Assay to monitor cytotoxicity in HEK293 cells - 40 hour (AID 1224871); also: nearly all actives have a fitted effect of over 45% in size
How it was run: (§1)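 Fluorescence from a DNA-binding dye excluded by viable cells was measured repeatedly in the same HEK293 wells (600 cells/well) during continuous compound exposure at 37 C. Each assay gives one read point: 0, 8, 16, 24, 32 or 40 h.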

[2] = qHTS RealTime-Glo MT Cell Viability Assay in HEK293 cells - 16 hour (AID 1224872); also: top concentration of the series differs between compounds; nearly all actives have a fitted effect of over 50% in size
How it was run: (§2)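 Viability tracked continuously by luminescence as live cells reduce a prosubstrate for NanoLuc; HEK293 cells preincubated 5 h, compound-treated at 37 C, and read at 0, 8, 16, 24, 32 and 40 h.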

[3] = qHTS RealTime-Glo MT Cell Viability Assay in HepG2 cells - 8 hour (AID 1224873); also: nearly all actives have a fitted effect of over 55% in size
How it was run: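 HepG2 cells mixed with RealTime-Glo MT reagents (NanoLuc plus cell-permeant prosubstrate) were seeded at 600 cells/well, incubated 5 h at 37 C/5% CO2, then pinned with compounds in DMSO; nonlytic luminescence tracked viability during 40 h treatment.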

[4] = qHTS RealTime-Glo MT Cell Viability Assay in HEK293 cells - 40 hour (AID 1224874); settings: RealTime-Glo luminescence; max response: stronger effect = lower value; also: nearly all actives have a fitted effect of over 50% in size
How it was run: (§3)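 Luminescence, which tracks viable cell number through reduction of the prosubstrate to a NanoLuc substrate, was read over continuous 37 C culture. Cells (600/well) were premixed with reagent and rested 5 h before 23 nL of compound in DMSO was pinned.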

[5] = A CellTox Green Cytotoxicity Assay to monitor cytotoxicity in HEK293 cells - 24 hour (AID 1224875); also: series mostly up to about 77 µM; nearly all actives have a fitted effect of over 45% in size
How it was run: as §1

[6] = A CellTox Green Cytotoxicity Assay to monitor cytotoxicity in HepG2 cells - 16 hour (AID 1224876); also: nearly all actives have a fitted effect of over 45% in size; also: potency is read from the fitted curve at half-maximal effect
How it was run: (§4)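 Real-time cytotoxicity: fluorescence of a cell-impermeant cyanine dye binding DNA of dead HepG2 cells, measured repeatedly (0–40 h) during compound exposure at 37 C. Cells seeded 600/well with reagent, dosed after 5 h.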

[7] = qHTS RealTime-Glo MT Cell Viability Assay in HepG2 cells - 32 hour (AID 1224877); also: nearly all actives have a fitted effect of over 55% in size
How it was run: (§5)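 Viability was tracked continuously by NanoLuc luminescence from prosubstrate reduced by living HepG2 cells, at successive time points over 40 h of compound exposure. Cells with reagent were preincubated 5 h at 37 °C before compound addition.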

[8] = A CellTox Green Cytotoxicity Assay to monitor cytotoxicity in HepG2 cells - 24 hour (AID 1224878); also: nearly all actives have a fitted effect of over 45% in size; also: potency is read from the fitted curve at half-maximal effect
How it was run: as §4

[9] = A CellTox Green Cytotoxicity Assay to monitor cytotoxicity in HepG2 cells - 40 hour (AID 1224879); also: nearly all actives have a fitted effect of over 40% in size; also: potency is read from the fitted curve at half-maximal effect
How it was run: as §4

[10] = qHTS RealTime-Glo MT Cell Viability Assay in HEK293 cells - 0 hour (AID 1224880)
How it was run: as §3

[11] = A CellTox Green Cytotoxicity Assay to monitor cytotoxicity in HEK293 cells - 32 hour (AID 1224881); also: nearly all actives have a fitted effect of over 40% in size
How it was run: as §1

[12] = A CellTox Green Cytotoxicity Assay to monitor cytotoxicity in HepG2 cells - 0 hour (AID 1224882); also: nearly all actives have a fitted effect of over 35% in size
How it was run: as §4

[13] = A CellTox Green Cytotoxicity Assay to monitor cytotoxicity in HepG2 cells - 32 hour (AID 1224883); also: nearly all actives have a fitted effect of over 50% in size; also: potency is read from the fitted curve at half-maximal effect
How it was run: as §4

[14] = A CellTox Green Cytotoxicity Assay to monitor cytotoxicity in HEK293 cells - 8 hour (AID 1224884); also: nearly all actives have a fitted effect of over 35% in size
How it was run: as §1

[15] = qHTS RealTime-Glo MT Cell Viability Assay in HepG2 cells - 16 hour (AID 1224885); also: nearly all actives have a fitted effect of over 50% in size
How it was run: as §5

[16] = qHTS RealTime-Glo MT Cell Viability Assay in HEK293 cells - 24 hour (AID 1224886)
How it was run: as §2

[17] = qHTS RealTime-Glo MT Cell Viability Assay in HEK293 cells - 8 hour (AID 1224887)
How it was run: as §3

[18] = A CellTox Green Cytotoxicity Assay to monitor cytotoxicity in HEK293 cells - 16 hour (AID 1224888); also: nearly all actives have a fitted effect of over 35% in size
How it was run: as §1

[19] = qHTS RealTime-Glo MT Cell Viability Assay in HepG2 cells - 0 hour (AID 1224889); also: nearly all actives have a fitted effect of over 50% in size
How it was run: as §5

[20] = A CellTox Green Cytotoxicity Assay to monitor cytotoxicity in HepG2 cells - 8 hour (AID 1224890); also: nearly all actives have a fitted effect of over 45% in size; also: potency is read from the fitted curve at half-maximal effect
How it was run: as §4

SMILES | Potency [1] | Potency [2] | Potency [3] | max response [4] | Potency [5] | Potency [6] | Potency [7] | Potency [8] | Potency [9] | Potency [10] | Potency [11] | Potency [12] | Potency [13] | Potency [14] | Potency [15] | Potency [16] | Potency [17] | Potency [18] | Potency [19] | Potency [20]
COC(=O)CCCCC(=O)OC | inactive | inactive | inactive | 6.2% (inactive) and 1.04% (inactive) | inactive | inactive | inactive | inactive | inactive | inactive | inactive | inactive | inactive | inactive | inactive | inactive | inactive | inactive | inactive | inactive
CC(=O)Nc1ccc(CC(=O)O)cc1 | inactive | inactive | inactive | -18.8% (inactive) and 1.34% (inactive) | inactive | inactive | inactive | inactive | inactive | inactive | inactive | inactive | inactive | inactive | inactive | inactive | inactive | inactive | inactive | inactive
Cc1ccc(C)c(S(=O)(=O)O)c1 | inactive | inactive | inactive | 6.87% (inactive) and -2.89% (inactive) | inactive | inactive | inactive | inactive | inactive | inactive | inactive | inactive | inactive | inactive | inactive | inactive | inactive | inactive | inactive | inactive
Cc1ccccc1Cl | inactive | inactive | inactive | 1.86% (inactive) | inactive | inactive | inactive | inactive | inactive | inactive | inactive | inactive | inactive | inactive | inactive | inactive | inactive | inactive | inactive | inactive
C=CC(=O)NCOCCCC | inactive | inactive | inactive | 1.11% (inactive) and 4.5% (inactive) | inactive | inactive | inactive | inactive | inactive | inactive | inactive | inactive | inactive | inactive | inactive | inactive | inactive | inactive | inactive | inactive
CC(=O)OCCC(C)C | inactive | inactive | inactive | 3.8% (inactive) and 7.54% (inactive) | inactive | inactive | inactive | inactive | inactive | inactive | inactive | inactive | inactive | inactive | inactive | inactive | inactive | inactive | inactive | inactive
CC(=O)OC/C=C(\C)CCC=C(C)C | inactive | inactive | inactive | -1.95% (inactive) and 0.392% (inactive) | inactive | inactive | inactive | inactive | inactive | inactive | inactive | inactive | inactive | inactive | inactive | inactive | inactive | inactive | inactive | inactive
COc1c(Cl)ccc(Cl)c1C(=O)O | inactive | inactive | inactive | 2.72% (inactive) and -3.19% (inactive) | inactive | inactive | inactive | inactive | inactive | inactive | inactive | inactive | inactive | inactive | inactive | inactive | inactive | inactive | inactive | inactive
CO[Si](CCCNCCN)(OC)OC | inactive | inactive | inactive | 4.43% (inactive) and -18.7% (inactive) | inactive | inactive and 49 µM (active) | inactive | inactive and 49 µM (active) | inactive and 49 µM (active) | inactive | inactive | inactive | inactive and 49 µM (active) | inactive | inactive | inactive | – | inactive | inactive | inactive and 49 µM (active)
Cc1ccc([N+](=O)[O-])cc1N | inactive | inactive | inactive | 10.1% (inactive) and 0.36% (inactive) | inactive | inactive | inactive | inactive | inactive | inactive | inactive | inactive | inactive | inactive | inactive | inactive | inactive | inactive | inactive | inactive
CN1CCCC1=O | inactive | inactive | inactive | 8.67% (inactive) and -2.64% (inactive) | inactive | inactive | inactive | inactive | inactive | inactive | inactive | inactive | inactive | inactive | inactive | inactive | inactive | inactive | inactive | inactive
O=C1C(N(CO)C(=O)NCO)N(CO)C(=O)N1CO (centres undefined) | inactive | inactive | inactive | 0.683% (inactive) and 1.21% (inactive) | inactive | inactive | inactive | inactive | inactive | inactive | inactive | inactive | inactive | inactive | inactive | inactive | inactive | inactive | inactive | inactive
NC(=O)c1ncn([C@@H]2O[C@H](CO)[C@@H](O)[C@H]2O)n1 | inactive | inactive | inactive | 2.04% (inactive) | inactive | inactive | inactive | inactive | inactive | inactive | inactive | inactive | inactive | inactive | inactive | inactive | inactive | inactive | inactive | inactive
